Laboratory results from PubChem BioAssay (NCI).
About 79,000 compounds went through this panel and 15% of them were active in at least one assay; those are over-represented in the sample as a whole. A number with no mark means an inactive call. The source made the active and inactive calls. Rule as the data show it: active = growth inhibition above about 70%; inactive = the rest.

Tests used:
[1] = NCI Yeast Anticancer Drug Screen. Data for the rad50 strain (AID 155);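 also: 0% = growth of vehicle-only cultures of the same strain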; conditions: S. cerevisiae rad50 strain growth inhibition; at 50.0 µM; stronger effect = higher value
Procedure, shortened: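 Growth of the mutant yeast was measured after compound exposure and referenced to vehicle-treated cultures.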

[2] = NCI Yeast Anticancer Drug Screen. Data for the mec2-1 strain (AID 157); conditions: S. cerevisiae mec2-1 strain, at 50.0 µM, stronger effect = higher value
Procedure, shortened: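 Each compound was tested on mec2-1 yeast, a strain altered in DNA damage repair or cell cycle control. Growth inhibition is reported relative to vehicle.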

[3] = NCI Yeast Anticancer Drug Screen. Data for the sgs1 mgt1 strain (AID 161);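 also: 0% = growth of cultures given vehicle only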; conditions: S. cerevisiae sgs1 mgt1 strain, at 50.0 µM, stronger effect = higher value
Procedure, shortened: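 Inhibition of yeast growth, normalised to vehicle-treated controls, is reported for a strain bearing genetic alterations in DNA damage repair.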

[4] = NCI Yeast Anticancer Drug Screen. Data for the cln2 rad14 strain (AID 165);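 also: 0% = growth equal to vehicle treated cultures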; conditions: S. cerevisiae cln2 rad14 strain, at 50.0 µM, stronger effect = higher value
Procedure, shortened: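 Test compounds were added to cln2 rad14 yeast cultures; inhibition of growth was then determined by comparison with vehicle treatment.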

[5] = NCI Yeast Anticancer Drug Screen. Data for the bub3 strain (AID 167); conditions: S. cerevisiae bub3 mutant strain, at 50.0 µM, stronger effect = higher value
Procedure, shortened: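 Whole-cell yeast assay. The mutant strain was incubated with compounds, and growth inhibition was determined by comparison with vehicle-treated cells.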

[6] = NCI Yeast Anticancer Drug Screen. Data for the mlh1 rad18 strain (AID 175); conditions: S. cerevisiae mlh1 rad18 strain growth inhibition; at 50.0 µM; stronger effect = higher value
Procedure, shortened: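 Inhibition values reflect reduced growth of mutant yeast versus vehicle-treated controls following compound exposure; the mutations affect DNA damage repair.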

## CCC1CCN(CC)CC1
[1]
  growth inhibition: 3.1%
[2]
  growth inhibition: -37.4%
[3]
  growth inhibition: 3.2%
[4]
  growth inhibition: 1.8%
[5]
  growth inhibition: -19.6%
[6]
  growth inhibition: -4.1%

## C=CC(=NC(C)(C)C)Nc1ccc(Cl)cc1
[1]
  growth inhibition: -13%
[2]
  growth inhibition: -6.8%
[3]
  growth inhibition: -36.2%
[4]
  growth inhibition: -14.6%
[5]
  growth inhibition: -19.2%
[6]
  growth inhibition: 3.4%

## O=[N+]([O-])c1cc(Cl)ccc1Nc1ccccc1
[1]
  growth inhibition: 51.3%
[2]
  growth inhibition: 32.5%
[3]
  growth inhibition: 57.1%
[4]
  growth inhibition: 4.65%
[5]
  growth inhibition: 24.8%
[6]
  growth inhibition: 53.5%

## Cc1cc(-c2cccc3ccccc23)c(C#N)c(=S)n1C1OC(CO)C(O)C(O)C1O (stereo not drawn)
[1]
  growth inhibition: 14.1%
[2]
  growth inhibition: 4.4%
[3]
  growth inhibition: 47.4%
[4]
  growth inhibition: 9.5%
[5]
  growth inhibition: 15.8%
[6]
  growth inhibition: 33.6%

## O=CCC(=O)c1ccc(Br)cc1
[1]
  growth inhibition: 8.95%
[2]
  growth inhibition: 3.15%
[3]
  growth inhibition: 2.3%
[4]
  growth inhibition: 2.45%
[5]
  growth inhibition: -11.7%
[6]
  growth inhibition: 6.85%

## CCC(C)c1ccc(CCO)cc1 (stereo not drawn)
[1]
  growth inhibition: 27.2%
[2]
  growth inhibition: 2.4%
[3]
  growth inhibition: -10.2%
[4]
  growth inhibition: 10%
[5]
  growth inhibition: -6.65%
[6]
  growth inhibition: 4.45%

## Cc1ccc(S(=O)(=O)N2C(=N)C(=S)N(C)C2=O)cc1
[1]
  growth inhibition: -42.9%
[2]
  growth inhibition: -10.3%
[3]
  growth inhibition: -15.4%
[4]
  growth inhibition: -30.4%
[5]
  growth inhibition: -15.8%
[6]
  growth inhibition: 12.4%

## COC(=O)C1=C(C(=O)OC)C2(CCCCCC2=O)OC1=O (stereo not drawn)
[1]
  growth inhibition: -0.65%
[2]
  growth inhibition: 5.45%
[3]
  growth inhibition: -12.8%
[4]
  growth inhibition: 8.9%
[5]
  growth inhibition: 3.85%
[6]
  growth inhibition: -8.25%

## CC(C)CCC(=O)OC/C(=N\Nc1ccc([N+](=O)[O-])cc1[N+](=O)[O-])c1ccc(-c2ccccc2)cc1
[1]
  growth inhibition: -17.7%
[2]
  growth inhibition: 12.5%
[3]
  growth inhibition: -15.8%
[4]
  growth inhibition: -35.6%
[5]
  growth inhibition: 1.9%
[6]
  growth inhibition: 14.8%

## CCOC(=O)c1ccc(NC(=O)CCCCl)cc1
[1]
  growth inhibition: 6.15%
[2]
  growth inhibition: -14.2%
[3]
  growth inhibition: -8.75%
[4]
  growth inhibition: 8.55%
[5]
  growth inhibition: 12.7%
[6]
  growth inhibition: -24.3%

## CC(C)N(Cc1ccccc1)C(=O)Nc1ccc(Cc2ccc(NC(=O)N(Cc3ccccc3)C(C)C)cc2)cc1
[1]
  growth inhibition: -0.7%
[2]
  growth inhibition: -12.3%
[3]
  growth inhibition: 0.35%
[4]
  growth inhibition: 18.4%
[5]
  growth inhibition: -10.1%
[6]
  growth inhibition: -8.3%

## Oc1ccc(-c2c3ccccc3c(-c3ccc(OCCBr)cc3)c3ccccc23)cc1
[1]
  growth inhibition: -24.2%
[2]
  growth inhibition: -9.75%
[3]
  growth inhibition: -9.9%
[4]
  growth inhibition: 4.65%
[5]
  growth inhibition: -11.3%
[6]
  growth inhibition: 7.4%

## CC(=O)OCC1OC(n2nc(/C=C/c3ccccc3)c(=O)n(-c3ccccc3)c2=S)C(OC(C)=O)C(OC(C)=O)C1OC(C)=O (stereo not drawn)
[1]
  growth inhibition: 0.1%
[2]
  growth inhibition: 20.6%
[3]
  growth inhibition: 8.85%
[4]
  growth inhibition: -10.3%
[5]
  growth inhibition: -0.45%
[6]
  growth inhibition: 31.9%

## CCC(C(=O)O)c1cccc2c(C)ccc(C)c12 (stereo not drawn)
[1]
  growth inhibition: 8.25%
[2]
  growth inhibition: 3.55%
[3]
  growth inhibition: 21.4%
[4]
  growth inhibition: 23.2%
[5]
  growth inhibition: 7.7%
[6]
  growth inhibition: 8.15%

## CNc1ccccc1C(N)=S
[1]
  growth inhibition: 5.9%
[2]
  growth inhibition: 2.5%
[3]
  growth inhibition: -2.95%
[4]
  growth inhibition: -26.1%
[5]
  growth inhibition: -5.55%
[6]
  growth inhibition: 11.8%

## O=C1OC(c2ccccc2)=N/C1=C\c1cccc2ccccc12
[1]
  growth inhibition: -45.9%
[2]
  growth inhibition: -36.6%
[3]
  growth inhibition: -13.6%
[4]
  growth inhibition: 0.35%
[5]
  growth inhibition: -16.4%
[6]
  growth inhibition: -31.1%

## C(=N\c1nccs1)/c1ccc(/C=N/c2nccs2)cc1
[1]
  growth inhibition: -5.2%
[2]
  growth inhibition: -5.2%
[3]
  growth inhibition: 1.6%
[4]
  growth inhibition: 9%
[5]
  growth inhibition: 12.1%
[6]
  growth inhibition: 7%

## CNCCC(Oc1ccccc1OC)c1ccccc1 (stereo not drawn)
[1]
  growth inhibition: 30.2%
[2]
  growth inhibition: 8.9%
[3]
  growth inhibition: -1.2%
[4]
  growth inhibition: 10.8%
[5]
  growth inhibition: 5.25%
[6]
  growth inhibition: 19.1%

## CCCCOC(=O)c1ccc(OC(=O)Nc2ccc(Cl)cc2)cc1
[1]
  growth inhibition: 10.4%
[2]
  growth inhibition: 42.3%
[3]
  growth inhibition: 39%
[4]
  growth inhibition: -11.2%
[5]
  growth inhibition: 78.7% (active)
[6]
  growth inhibition: 30.2%

## N#C/C(=C(\O)C(=O)O)c1ccc(-c2cccc3ccccc23)cc1
[1]
  growth inhibition: 29.6%
[2]
  growth inhibition: 0.6%
[3]
  growth inhibition: -17.9%
[4]
  growth inhibition: 1.9%
[5]
  growth inhibition: 16.7%
[6]
  growth inhibition: 26.9%

## C1CCc2nc3c(nc2C1)CCCC3
[1]
  growth inhibition: 9.75%
[2]
  growth inhibition: 1.6%
[3]
  growth inhibition: 1.7%
[4]
  growth inhibition: -9.65%
[5]
  growth inhibition: -0.5%
[6]
  growth inhibition: 7%

## CC1=NN(C(=O)c2ccc(Cl)cc2)C(=O)C1N=Nc1ccc(S(=O)(=O)Nc2ccccn2)cc1 (stereo not drawn)
[1]
  growth inhibition: -0.85%
[2]
  growth inhibition: 16.8%
[3]
  growth inhibition: 14.7%
[4]
  growth inhibition: 20.2%
[5]
  growth inhibition: -10.6%
[6]
  growth inhibition: 30.7%

## O=S(=O)(Oc1ccc(-c2ccccc2)cc1Br)c1ccccc1
[1]
  growth inhibition: 13%
[2]
  growth inhibition: -0.85%
[3]
  growth inhibition: 5.55%
[4]
  growth inhibition: 8.3%
[5]
  growth inhibition: 1.8%
[6]
  growth inhibition: -5.6%

## BrCCC1(CCBr)CCCCC1
[1]
  growth inhibition: 54%
[2]
  growth inhibition: 39.4%
[3]
  growth inhibition: 44.6%
[4]
  growth inhibition: 24.9%
[5]
  growth inhibition: 48.6%
[6]
  growth inhibition: 57.8%

## COc1ccc(C(C)O)cc1 (stereo not drawn)
[1]
  growth inhibition: 23.2%
[2]
  growth inhibition: 3.2%
[3]
  growth inhibition: 6.25%
[4]
  growth inhibition: 12.9%
[5]
  growth inhibition: -5.65%
[6]
  growth inhibition: 9.15%

## O=[N+]([O-])c1cccc(C2=NOC3CCCC23)c1 (stereo not drawn)
[1]
  growth inhibition: 17.6%
[2]
  growth inhibition: -7.6%
[3]
  growth inhibition: 15.2%
[4]
  growth inhibition: 13.8%
[5]
  growth inhibition: -8.3%
[6]
  growth inhibition: 16.9%

## O=C(Nc1ccc(Cl)cc1)Nc1nnc2nc(C(C(=O)c3ccc(O)cc3O)c3nc4nnc(NC(=O)Nc5ccc(Cl)cc5)n4[nH]c3=O)c(=O)[nH]n12
[1]
  growth inhibition: 25.6%
[2]
  growth inhibition: 39.9%
[3]
  growth inhibition: 44.2%
[4]
  growth inhibition: 60.9%
[5]
  growth inhibition: 14.7%
[6]
  growth inhibition: 12.3%

## COC(=O)C(=O)C1(C)CCc2c(ccc3ccc(OC)cc23)C1=O (stereo not drawn)
[1]
  growth inhibition: -32.8%
[2]
  growth inhibition: -3.1%
[3]
  growth inhibition: -5.9%
[4]
  growth inhibition: -31.9%
[5]
  growth inhibition: 19.9%
[6]
  growth inhibition: -5.65%

## O=C(O)CSCC(=O)c1ccccc1
[1]
  growth inhibition: -2.1%
[2]
  growth inhibition: -16.4%
[3]
  growth inhibition: -43.2%
[4]
  growth inhibition: -29.1%
[5]
  growth inhibition: -53.4%
[6]
  growth inhibition: -16.6%

## Cc1ccccc1NC(=O)CC#N
[1]
  growth inhibition: 8.15%
[2]
  growth inhibition: -12.3%
[3]
  growth inhibition: 1.5%
[4]
  growth inhibition: 3.85%
[5]
  growth inhibition: -0.7%
[6]
  growth inhibition: 2.2%

## CCOc1cccc(C=Nc2ccccc2SSc2ccccc2N=Cc2cccc(OCC)c2O)c1O
[1]
  growth inhibition: 42.2%
[2]
  growth inhibition: 18.6%
[3]
  growth inhibition: 61.5%
[4]
  growth inhibition: 2.85%
[5]
  growth inhibition: 68.6%
[6]
  growth inhibition: 68.5%

## COc1cc2cnc(-c3ccncc3)c(N)c2cc1OC
[1]
  growth inhibition: -0.75%
[2]
  growth inhibition: 8.4%
[3]
  growth inhibition: -11.6%
[4]
  growth inhibition: 24.6%
[5]
  growth inhibition: 7.8%
[6]
  growth inhibition: 7.65%

## CCOC(=O)C1C(C)=CC(=O)CC1C (stereo not drawn)
[1]
  growth inhibition: 19.8%
[2]
  growth inhibition: 1.65%
[3]
  growth inhibition: 21.9%
[4]
  growth inhibition: -4.8%
[5]
  growth inhibition: 4.5%
[6]
  growth inhibition: 4.45%

## CCCC(C(C)=O)C(C)=O
[1]
  growth inhibition: -7.8%
[2]
  growth inhibition: -0.65%
[3]
  growth inhibition: -4.85%
[4]
  growth inhibition: 0.3%
[5]
  growth inhibition: 6%
[6]
  growth inhibition: -4.25%

## COc1ccc(NC(=O)CSc2nc(C)nc3c2sc(=S)n3-c2ccccc2)cc1
[1]
  growth inhibition: -16.7%
[2]
  growth inhibition: -4.85%
[3]
  growth inhibition: 2.95%
[4]
  growth inhibition: 2.65%
[5]
  growth inhibition: -3.5%
[6]
  growth inhibition: 4.45%

## O=C(O)c1cc(=O)[nH]c(=O)[nH]1.[Cu+2]
[1]
  growth inhibition: -15.8%
[2]
  growth inhibition: 8.7%
[3]
  growth inhibition: -18.4%
[4]
  growth inhibition: -35.3%
[5]
  growth inhibition: -30.4%
[6]
  growth inhibition: -16.2%

## CC1(c2cccc3c2C2(O)C=CC4(CCC32)OCCO4)OCCO1 (stereo not drawn)
[1]
  growth inhibition: -59.4%
[2]
  growth inhibition: -41.2%
[3]
  growth inhibition: -55.8%
[4]
  growth inhibition: -27.6%
[5]
  growth inhibition: -61.1%
[6]
  growth inhibition: -26%

## C#CCC1(C(=O)OCC)C(=O)c2ccccc2N(C)C1=O (stereo not drawn)
[1]
  growth inhibition: 16.9%
[2]
  growth inhibition: 1.55%
[3]
  growth inhibition: 31.1%
[4]
  growth inhibition: 11.4%
[5]
  growth inhibition: 14%
[6]
  growth inhibition: 6.95%
